According to PubChem BioAssay (NCATS):
Results filed as inconclusive are left out. A number with no mark means an inactive call. Activity calls are given as the source filed them. Calls follow the shape of the dose curve; as a rule, active = well fitted cell-killing curve with a large enough effect; inconclusive = small, poorly fitted or top-dose-only effect, or effect the other way; inactive = no such curve, though single readings can be large or run the other way.

Assay: Quantitative High-Throughput drug screen in 47 multiple myeloma cell lines against the NCATS MIPE library collection: VP6_DJ cell viability assay (AID 1919867); also: nearly all actives have a fitted effect of over 40% in size;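 as to viability (% of DMSO): 100% = DMSO-only wells and 0% = wells with media alone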
Details: ATP luminescence, 48 h; series mostly up to 45.8 µM; viability (% of DMSO): at the top concentration
How it was run: (§1)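 500 cells/well; MIPE 4.0 drugs pin-transferred; 48 h, 37C, 5% CO2. CellTiter-Glo, 5 min RT, luminescence. Controls: DMSO 100%, media 0%.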
Potency is read from the fitted curve at half-maximal effect.

| Compound | viability (% of DMSO) | Potency |
| --- | --- | --- |
| Cc1cn(-c2cc(NC(=O)c3ccc(C)c(Nc4nccc(-c5cccnc5)n4)c3)cc(C(F)(F)F)c2)cn1 | 104% |  |
| COc1ccc(OC)c(-c2nnc3ccc(-c4ccc(OC)c(O[C@@H]5CCOC5)c4)nn23)c1 |  | 6620 nM (active) |
| CNC(=O)c1ccc(-c2cnc3ncc(Cc4ccc5ncccc5c4)n3n2)cc1F | 116% |  |
| Cc1nc2ccc(CN(C)c3ccc(C(=O)N[C@@H](CCC(=O)O)C(=O)O)s3)cc2c(=O)[nH]1 | 101% |  |
| C[C@@H]1CN(CC(=O)Nc2ccc3c(c2)Cc2cccc(-c4cc(=O)cc(N5CCOCC5)o4)c2S3)C[C@H](C)O1 |  | 16600 nM (active) |
| CC(=O)c1c(C)c2cnc(Nc3ccc(N4CCNCC4)cn3)nc2n(C2CCCC2)c1=O |  | 18700 nM (active) |
| COc1cc(C)c(Sc2cnc(NC(=O)c3ccc(CNC(C)C(C)C)cc3)s2)cc1C(=O)N1CCN(C(C)=O)CC1 (stereo not drawn) |  | 7430 nM (active) |
| COC(=O)C1=C(C)NC(C)=C(C(=O)OCCN2CCN(C(c3ccccc3)c3ccccc3)CC2)C1c1cccc([N+](=O)[O-])c1 (stereo not drawn) |  | 4180 nM (active) |
| COc1cc2c(cc1-c1c(C)noc1C)ncc1[nH]c(=O)n([C@H](C)c3ccccn3)c12 |  | 833 nM (active) |
| CC(=O)Nc1nc(C)c(-c2ccc(Cl)c(S(=O)(=O)NCCO)c2)s1 |  | 2640 nM (active) |
| Nc1ccc(C(=O)c2cc3c(ccc4ccccc43)[nH]2)cc1 |  | 3720 nM (active) |
| Nc1nc(NCCNc2ncc(-n3ccnc3)c(-c3ccc(Cl)cc3Cl)n2)ccc1[N+](=O)[O-] |  | 7430 nM (active) |
| Nc1ncnc2c1c(-c1cnc3[nH]ccc3c1)nn2C1CCCC1 |  | 372 nM (active) |
| CNc1nccc(-c2cccnc2Oc2cc(C(=O)Nc3cccc(C(F)(F)F)c3)ccc2C)n1 |  | 5260 nM (active) |
| COc1cc(=C2C=c3ccccc3=N2)[nH]c1=Cc1[nH]c(C)cc1C |  | 1660 nM (active) |
| O=C(O)Cn1nnc(-c2cc(N3CCC(Oc4cc(F)ccc4Br)CC3)no2)n1 | 139% |  |
| Cn1cc(-c2[nH]c3cc(NC(=O)[C@H](N)C4CCCCC4)cc4c3c2C=NNC4=O)cn1 |  | 1870 nM (active) |
| C[C@@]12O[C@@H](C[C@]1(O)CO)n1c3ccccc3c3c4c(c5c6ccccc6n2c5c31)CNC4=O |  | 264 nM (active) |
| CN1CCN(c2cc(C(=O)Nc3ccc4c(c3)-c3c(c(C(N)=O)nn3-c3ccc(F)cc3)CC4)c(Cl)cn2)CC1 |  | 2960 nM (active) |
| CCCCc1nc2cc(C=CC(=O)NO)ccc2n1CCN(CC)CC |  | 10.5 nM (active) |
| O=C1CCC[C@@H]2[C@H]3CCC[N+]4([O-])CCC[C@@H](CN12)[C@@H]34 (stereo partly drawn) |  | 6620 nM (active) |
| CC(C)c1ccc(Cn2ccc3c4c(N)nc(NC5CC5)nc4ccc32)cc1 |  | 3320 nM (active) |
| O=C(C=Cc1cccnc1)NCCCCC1CCN(C(=O)c2ccccc2)CC1 |  | 18.7 nM (active) |
| CC=CC1=C(C(=O)O)N2C(=O)[C@H](NC(=O)[C@H](N)c3ccc(O)cc3)[C@@H]2SC1 |  | 2960 nM (active) |
| O=C(O)c1ccc2c(c1)nc(Nc1cccc(Cl)c1)c1ccncc12 |  | 5900 nM (active) |
| Cc1ccc2nc(NC(=O)CSc3nc4c(c(=O)n3-c3ccccc3)SCC4)sc2c1 |  | 9350 nM (active) |
| CC1=C(CO)C(=O)O[C@@H]([C@@H](C)[C@H]2CC[C@H]3[C@@H]4C[C@H]5O[C@]56[C@@H](O)C=CC(=O)[C@]6(C)[C@@H]4CC[C@]23C)C1 |  | 166 nM (active) |
| Cc1cc(Nc2nc(N[C@@H](C)c3ccc(F)cc3)c(C#N)cc2F)n[nH]1 |  | 4690 nM (active) |

Assay: Quantitative High-Throughput drug screen in 47 multiple myeloma cell lines against the NCATS MIPE library collection: UTMC2_PLB cell viability assay (AID 1919868); also: nearly all actives have a fitted effect of over 55% in size;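 as to viability (% of DMSO control): 100% = DMSO-only wells and 0% = media-only wells without cells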
Details: CellTiter-Glo ATP luminescence, 48 h; viability (% of DMSO control): at 45.8 µM (top of the series) unless noted
How it was run: as §1

| Compound | Potency | viability (% of DMSO control) |
| --- | --- | --- |
| COc1ccc(OC)c(-c2nnc3ccc(-c4ccc(OC)c(O[C@@H]5CCOC5)c4)nn23)c1 | 9350 nM (active) |  |
| Cc1nc2ccc(CN(C)c3ccc(C(=O)N[C@@H](CCC(=O)O)C(=O)O)s3)cc2c(=O)[nH]1 | 1660 nM (active) |  |
| C[C@@H]1CN(CC(=O)Nc2ccc3c(c2)Cc2cccc(-c4cc(=O)cc(N5CCOCC5)o4)c2S3)C[C@H](C)O1 | 6620 nM (active) |  |
| COc1cc(C)c(Sc2cnc(NC(=O)c3ccc(CNC(C)C(C)C)cc3)s2)cc1C(=O)N1CCN(C(C)=O)CC1 (stereo not drawn) | 4180 nM (active) |  |
| CC(=O)Nc1nc(C)c(-c2ccc(Cl)c(S(=O)(=O)NCCO)c2)s1 | 526 nM (active) |  |
| Nc1ccc(C(=O)c2cc3c(ccc4ccccc43)[nH]2)cc1 | 9350 nM (active) |  |
| Nc1ncnc2c1c(-c1cnc3[nH]ccc3c1)nn2C1CCCC1 | 526 nM (active) |  |
| CNc1nccc(-c2cccnc2Oc2cc(C(=O)Nc3cccc(C(F)(F)F)c3)ccc2C)n1 | 14800 nM (active) |  |
| COc1cc(=C2C=c3ccccc3=N2)[nH]c1=Cc1[nH]c(C)cc1C | 2090 nM (active) |  |
| Cn1cc(-c2[nH]c3cc(NC(=O)[C@H](N)C4CCCCC4)cc4c3c2C=NNC4=O)cn1 | 74.3 nM (active) |  |
| C[C@@]12O[C@@H](C[C@]1(O)CO)n1c3ccccc3c3c4c(c5c6ccccc6n2c5c31)CNC4=O | 118 nM (active) |  |
| CN1CCN(c2cc(C(=O)Nc3ccc4c(c3)-c3c(c(C(N)=O)nn3-c3ccc(F)cc3)CC4)c(Cl)cn2)CC1 | 2090 nM (active) |  |
| CCCCc1nc2cc(C=CC(=O)NO)ccc2n1CCN(CC)CC | 264 nM (active) |  |
| CC(C)c1ccc(Cn2ccc3c4c(N)nc(NC5CC5)nc4ccc32)cc1 | 1870 nM (active) |  |
| O=C(C=Cc1cccnc1)NCCCCC1CCN(C(=O)c2ccccc2)CC1 | 1 nM (active) |  |
| Cc1c(C)n(Cc2ccc(-c3ccccc3C(=O)O)cc2)c2ccc(C(=O)N[C@@H](C)c3ccc([N+](=O)[O-])cc3)cc12 | 20900 nM (active) |  |
| O=C(O)c1ccc2c(c1)nc(Nc1cccc(Cl)c1)c1ccncc12 | 2640 nM (active) |  |
| Cc1ccc2nc(NC(=O)CSc3nc4c(c(=O)n3-c3ccccc3)SCC4)sc2c1 |  | 98.9% |
| CC1=C(CO)C(=O)O[C@@H]([C@@H](C)[C@H]2CC[C@H]3[C@@H]4C[C@H]5O[C@]56[C@@H](O)C=CC(=O)[C@]6(C)[C@@H]4CC[C@]23C)C1 | 296 nM (active) |  |
| Cc1cc(Nc2nc(N[C@@H](C)c3ccc(F)cc3)c(C#N)cc2F)n[nH]1 | 935 nM (active) |  |
